Measurements taken from PubChem BioAssay (NCATS).
Inconclusive results are not listed. Active and inactive are the calls of the source. Calls follow the shape of the dose curve; as a rule, active = well fitted inhibition curve with a large enough effect; inconclusive = small, poorly fitted or top-dose-only effect; inactive = flat fitted curve, though single readings scatter.

Legend:
Test in all cases: qHTS profiling for inhibitors of Plasmodium falciparum proliferation (AID 504749); also: nearly all actives have a fitted effect of over 60% in size
Settings in all cases: P. falciparum in erythrocytes, SYBR Green DNA, 72 h; series mostly up to 28.7 µM
DIV14 = tested on: DIV14
Outline: (§1)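 Quantitative HTS: compounds pinned into medium, infected erythrocytes added (0.3% parasitemia, 2.5% hematocrit), 72 h culture at 37 C under 5% CO2. Saponin/Triton lysis with SYBR Green I, overnight RT, then fluorescence read.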

DIV17 = tested on: DIV17
Outline: as §1

DIV30 = tested on: DIV30
Outline: as §1

Dd2 = tested on: Dd2
Outline: as §1

ECU = tested on: ECU
Outline: as §1

FAB9 = tested on: FAB9
Outline: as §1

GB4 = tested on: GB4
Outline: as §1

HB3 = tested on: HB3
Outline: as §1

ICS = tested on: ICS
Outline: as §1

JCK = tested on: JCK
Outline: as §1

Measured: Potency
Potency is read from the fitted curve at half-maximal effect.

N=C(N)c1ccc(OCCCCCOc2ccc(C(=N)N)cc2)cc1
active: DIV14 0.269 µM | DIV17 0.426 µM | DIV30 1.69 µM | Dd2 0.501 µM | ECU 2 µM | FAB9 0.794 µM | GB4 0.338 µM | HB3 1.26 µM | ICS 1 µM | JCK 2.51 µM

COc1c(N2CCNC(C)C2)c(F)cc2c(=O)c(C(=O)O)cn(C3CC3)c12 (centres undefined)
not listed: Dd2
inactive: all other assays above

O=NN(CCCl)C(=O)NC1CCCCC1
inactive: all assays above

Nc1ccc(S(=O)(=O)Nc2ccccn2)cc1
inactive: all assays above

O=S(=O)(O)CCS
inactive: all assays above

NC(=O)N1c2ccccc2CC(=O)c2ccccc21
inactive: all assays above

CCOCC(O)COc1ccc(NC(=O)CC[S+](C)C)cc1 (centres undefined)
not listed: ICS
inactive: all other assays above

CC(C)Cn1cnc2c(N)nc3ccccc3c21
not listed: HB3
inactive: all other assays above

CCCCOc1ccc(CC(=O)NO)cc1
active: DIV14 1.44 µM | DIV17 2.87 µM | DIV30 2.56 µM | Dd2 3.55 µM | GB4 3.22 µM | HB3 3.98 µM | ICS 3.16 µM

CNC1CCCN(c2c(F)cc3c(=O)c(C(=O)O)cn(C4CC4)c3c2OC)C1 (centres undefined)
inactive: all assays above

COc1ccc2cc3[n+](cc2c1OC)CCc1cc2c(cc1-3)OCO2
active: DIV14 0.849 µM | DIV17 1.07 µM | DIV30 1.35 µM | Dd2 0.794 µM | ECU 1.41 µM | FAB9 0.708 µM | GB4 0.675 µM | HB3 1.78 µM | ICS 1.12 µM | JCK 3.16 µM

CC(C)(Sc1cc(C(C)(C)C)c(O)c(C(C)(C)C)c1)Sc1cc(C(C)(C)C)c(O)c(C(C)(C)C)c1
active: ICS 3.16 µM
not listed: HB3
inactive: all other assays above

N[C@@H](C(=O)N[C@@H]1C(=O)N2C(C(=O)O)=C(Cl)CS[C@H]12)c1ccccc1
inactive: all assays above

CN1CCCC(n2nc(Cc3ccc(Cl)cc3)c3ccccc3c2=O)CC1 (centres undefined)
inactive: DIV30 | FAB9 | HB3
active: DIV14 7.57 µM | DIV17 7.57 µM | Dd2 11.2 µM | ICS 8.91 µM

CC(=O)Oc1ccccc1C(=O)Nc1ncc([N+](=O)[O-])s1
active: DIV14 13.5 µM | DIV17 12 µM | ICS 11.2 µM
inactive: DIV30 | ECU | FAB9 | JCK

NCCCC(O)(P(=O)(O)O)P(=O)(O)O
inactive: all assays above

COc1ccc(-c2ccc3cc(C(=O)O)ccc3c2)cc1C12CC3CC(CC(C3)C1)C2
not listed: ICS
inactive: all other assays above

Cc1nnc(NS(=O)(=O)c2ccc(N)cc2)s1
inactive: all assays above

CNNCc1ccc(C(=O)NC(C)C)cc1
not listed: DIV14 | DIV17 | ICS
inactive: all other assays above

CNCC[C@H](Oc1cccc2ccccc12)c1cccs1
inactive: FAB9
active: DIV17 3.01 µM | DIV30 10.7 µM | Dd2 6.31 µM | ECU 11.2 µM | GB4 12 µM | ICS 3.16 µM

COc1cc2c(Nc3ccc(Br)cc3F)ncnc2cc1OCC1CCN(C)CC1
active: DIV14 1.51 µM | DIV17 2.39 µM | Dd2 8.91 µM | ECU 3.16 µM | FAB9 10 µM | GB4 1.51 µM | HB3 5.01 µM | ICS 3.98 µM

COC(=O)Nc1nc2ccc(C(=O)c3ccccc3)cc2[nH]1
not listed: DIV14 | DIV17 | GB4
inactive: all other assays above

CN(Cc1cc(Br)cc(Br)c1N)C1CCCCC1
inactive: DIV17 | DIV30 | ECU | FAB9 | JCK

Cn1nnc2c(C(N)=O)ncn2c1=O
not listed: DIV14
inactive: all other assays above

CCOc1cc(N)c(Cl)cc1C(=O)NCC1CN(Cc2ccc(F)cc2)CCO1 (centres undefined)
active: ECU 10 µM | GB4 12 µM | HB3 8.91 µM | ICS 3.98 µM

OC(Cn1cncn1)(Cn1cncn1)c1ccc(F)cc1F
not listed: DIV14
inactive: all other assays above

CC[C@H](NC(C)C)[C@H](O)c1ccc(O)c2[nH]c(=O)ccc12
not listed: DIV30
inactive: all other assays above

CCC(C)(C)c1ccc(CC(C)CN2C[C@@H](C)O[C@@H](C)C2)cc1 (some centres undefined)
inactive: DIV17 | DIV30 | ECU | FAB9 | GB4 | JCK

CC(C)OC(=O)C(C(=O)OC(C)C)=C1SC=CS1
not listed: DIV14 | DIV30
inactive: all other assays above

CCCc1nc(C)c2c(=O)[nH]c(-c3cc(S(=O)(=O)N4CCN(CC)CC4)ccc3OCC)nn12
inactive: Dd2 | FAB9 | GB4 | JCK
active: DIV14 5.36 µM | DIV17 10.7 µM | ICS 4.47 µM

NC(=O)c1cccnc1
not listed: DIV14
inactive: all other assays above

CCCCCCNC(=O)n1cc(F)c(=O)[nH]c1=O
active: DIV14 5.36 µM | DIV17 8.49 µM | DIV30 13.5 µM | GB4 8.49 µM | HB3 8.91 µM | ICS 4.47 µM

CCOC(=O)c1ccc(OC(=O)CCCCCN=C(N)N)cc1
inactive: DIV30 | Dd2 | FAB9 | JCK
active: DIV17 4.55 µM | HB3 4.47 µM | ICS 2 µM

COc1cccc(N(C)C(=S)Oc2ccc3c(c2)CCCC3)n1
not listed: DIV14 | DIV30 | ICS
inactive: all other assays above

S=P(N1CC1)(N1CC1)N1CC1
not listed: DIV30
inactive: all other assays above

O=P(O)(O)C(O)(Cc1cccnc1)P(=O)(O)O
not listed: DIV30
inactive: all other assays above

Cc1oc(=O)oc1CN1CCN(c2cc3c(cc2F)c(=O)c(C(=O)O)c2n3C(C)S2)CC1 (centres undefined)
active: DIV14 15.1 µM | DIV17 16.9 µM | Dd2 7.08 µM | ECU 10 µM | GB4 7.57 µM | HB3 8.91 µM | ICS 7.08 µM

Oc1c(Cl)cc(Cl)c2cccnc12
active: GB4 12 µM | ICS 7.94 µM
inactive: Dd2 | FAB9 | HB3 | JCK

CC1=CC(=O)c2ccccc2C1=O
inactive: DIV30 | Dd2 | ECU | FAB9 | HB3 | JCK

CC(N)C12CC3CC(CC(C3)C1)C2 (centres undefined)
active: GB4 6.75 µM
inactive: Dd2 | ECU | FAB9 | HB3 | ICS

CN1CCN(c2c(F)cc3c(=O)c(C(=O)O)cn(CCF)c3c2F)CC1
not listed: DIV14
inactive: all other assays above

CC[C@H](C)C(=O)O[C@H]1C[C@@H](C)C=C2C=C[C@H](C)[C@H](CC[C@@H]3C[C@@H](O)CC(=O)O3)[C@H]21
not listed: DIV17
inactive: all other assays above

CC(C)(C)C(=O)OCOP(=O)(COCCn1cnc2c(N)ncnc21)OCOC(=O)C(C)(C)C
inactive: DIV30 | ECU | FAB9 | JCK

O=C(O)c1cn(C2CC2)c2cc(N3CCNCC3)c(F)cc2c1=O
inactive: DIV17 | ECU | FAB9 | JCK
active: Dd2 3.16 µM | ICS 3.16 µM

C1CCC(C(CC2CCCCN2)C2CCCCC2)CC1 (centres undefined)
active: DIV14 3.79 µM | DIV17 3.38 µM | Dd2 12.6 µM | ECU 5.01 µM | GB4 9.53 µM | HB3 11.2 µM | ICS 1.12 µM | JCK 12.6 µM

CCOC(=O)c1ccc(C#Cc2ccc3c(c2)C(C)(C)CCS3)nc1
not listed: DIV14 | ICS
inactive: all other assays above

CCOC(=O)[C@H](CCc1ccccc1)N[C@H]1CS[C@H](c2cccs2)CN(CC(=O)O)C1=O
inactive: DIV17 | DIV30 | Dd2 | FAB9 | HB3 | JCK

O=c1oc2c(O)c(O)cc3c(=O)oc4c(O)c(O)cc1c4c23
inactive: JCK
active: Dd2 2 µM | GB4 0.849 µM | HB3 2 µM | ICS 0.891 µM
